According to PubChem BioAssay (NCATS):
A number with no mark means an inactive call. The call rests on the fitted dose curve; in most records, active means well fitted curve in the direction sought with a large enough effect; inconclusive means small, poorly fitted or top-dose-only effect, or effect the other way, or another doubt; inactive means no such curve, though single readings can be large or run the other way.

Experiment: qHTS for inhibitors of adenylyl cyclases using a fission yeast platform: a pilot screen against the NCATS LOPAC library (AID 1347410);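 further: plate controls were DMSO vehicle for no effect and DPI positive control for full effect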
Conditions: S. pombe CHP2027, fbp1-GFP fluorescence, 18 h, yeast expressing mammalian AC9 and human GNAS; series mostly up to 57.5 µM; activity, positive = inhibition (GFP gain): at the top concentration
In short: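 Read-out: fbp1-GFP fluorescence by laser scanning cytometry (488 nm laser), a gain of signal when AC/cAMP-PKA signalling is inhibited. Strain CHP2027 expressing AC9, GNAS and PDE4D2; compounds at up to 57 µM; 18 h, 30C.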

| SMILES | activity, positive = inhibition (GFP gain) |
| --- | --- |
| N#C/C(=C\c1ccc(O)c(O)c1)C(=O)NCCc1ccccc1 | -0.438% |
| CCCOC(=O)c1c(-c2ccccc2)nc(CC)c(C(=O)SCC)c1CCC | -0.438% |
| O=c1[nH]c(=S)[nH]c(-c2ccccc2)c1Cc1c(O)ccc2ccccc12 | -0.438% |
| N#CC(=C(\N)Sc1ccccc1N)/C(C#N)=C(/N)Sc1ccccc1N | -0.438% |
| CC(=O)SC1CC2=CC(=O)CC[C@]2(C)C2CC[C@@]3(C)C(CC[C@@]34CCC(=O)O4)C12 (some centres undefined) | 0.183% |
| COc1cc([C@@H]2c3cc4c(cc3[C@H](O)C3COC(=O)[C@@H]32)OCO4)cc(OC)c1OC (some centres undefined) | 0.0719% |
| NC(C(=O)N[C@@H]1C(=O)N2C(C(=O)O)=C(Cl)CS[C@H]12)c1ccccc1 (some centres undefined) | -0.438% |
| CCCCCCCCCCC(C)(C)C(=O)Nc1c(OC)cc(OC)cc1OC | -0.146% |
| O=C(O)/C=C/c1ccc(O)c(O)c1 | -0.438% |
| N#Cc1cc2nc(O)c(O)nc2cc1[N+](=O)[O-] | 3.05% |
| NC(=Nc1ccccc1)NC(=O)c1nc(Cl)c(N)nc1N | -0.0394% |
| NC(N)=[N+]1CCc2ccccc2C1 | -0.438% |
| CNCCNS(=O)(=O)c1cccc2cnccc12 | -0.438% |
| CC(C)(C)c1cc(/C=C(\C#N)C(N)=S)cc(C(C)(C)C)c1O | -0.438% |
| C[C@]12C=CC(=O)C=C1CC[C@@H]1C2=CC[C@]2(C)[C@@H](C(=O)CN3CCN(c4cc(N5CCCC5)nc(N5CCCC5)n4)CC3)CC[C@@H]12 | -0.438% |
| C[C@@]1(C2CCCC2)Cc2cc(OCC(=O)O)c(Cl)c(Cl)c2C1=O | -0.438% |
| NC1C=CC=C(C(=O)O)C1 (centres undefined) | -0.438% |
| C=CCN1CCc2c(cc(O)c(O)c2Br)[C@@H](c2ccccc2)C1 | -0.438% |
| O=c1cc(O)cc(/C=C/c2ccc(O)c(O)c2)o1 | -0.438% |
